The results in this text go back to the OligoGym collection.
Note: reference of the scale not given here.

The first assay has as its target BOLA1. As to the kind of experiment: pooled miR-30 sensor sort-seq; sequence = guide strand. Conditions: shRNA.
Take TGATTCTTCTCTTTTCTCGGGT: the sensor-assay potency score (higher = more potent) is 0.0423.
On the same count and under the same terms, under TGCGAAGCTCTAGCACCTCGGG stands -1.19.
The same measure, in the same setting: in the case of TTCTTGTTCCCACCCAGGCATG it was -1.63; in that of TAGGGGGCTCAGTCCCTCGAAA, -1.29; in that of TCTCGTTGCGAAGCTCTAGCAC, -0.674.
The same measure, in the same setting: in the case of TAACATGGAACATCCGGGCTGC it was 0.946; in that of TGGGGGGCTAGTGTCCAGCTGA, -1.56.

For the next assay, the target named is BOP1. The assay is described as above. Conditions: shRNA.
TAGTCAGGATCGTCCATCTTGT had a sensor-assay potency score (higher = more potent) of -0.541.
TTGTACACCATGCCATGGCAGA had a sensor-assay potency score (higher = more potent) of -1.35.
In turn, TTCCTGGATGAAGCGTCCGTAG registered a sensor-assay potency score (higher = more potent) of -1.83.
Still for that read-out and setting: in the case of ATCCAGGTCAAACCACACCAGC it was -1.99; in that of TTGACGGGCACCAGCAAGGGGT, -1.16.
The same measure, in the same setting: in the case of TCTACATTCACCCTCATCTTGC it was -0.893.
Sequence TTGATGGCGTGCACCATGCGAG registered a sensor-assay potency score (higher = more potent) of -1.27.
Regarding TTCGTCATCATCCTCACTGCTG, the sensor-assay potency score (higher = more potent) stood at 0.313.
Still for that read-out and setting: in the case of AGGATCGTCCATCTTGTCCAGG it was -2.16.
TTGGGCATCAGCTTCTTGGTGA showed a sensor-assay potency score (higher = more potent) of 0.503.
The sequence TTGCTATCGTAGCTCCCACAGA had a sensor-assay potency score (higher = more potent) of -1.14.
Still for that read-out and setting: in the case of TCAAACCACACCAGCTTGCTAT it was -1.16.

A further assay deals with BRAP. The assay is described as above. Conditions: shRNA.
Take TCTTCTATTGAGTTGAACTGGC: the sensor-assay potency score (higher = more potent) is -0.232.
As for TTTCTTTCCACAGACTGCTTTT, the sensor-assay potency score (higher = more potent) is -0.773.
On the same count and under the same terms, in the case of TTAGTAAATATGAATACTCTAA it was -0.689.
Same read-out and setting: in the case of TTTCCTGAACACCACACTCAAA it was -1.71.
On the same count and under the same terms, under TAGGAGATCATTTAGTTTGTGC stands 0.0397; under TTTTACTTGCAACCAGTCGATG, -1.46.
In the case of TAAATATGAATACTCTAACTGT, the sensor-assay potency score (higher = more potent) was -0.208.
As for TTTAGCTGAGTGCACTTTCTTT, the sensor-assay potency score (higher = more potent) was -0.371.
With TGACATACCGTCCACATCCTAT, the sensor-assay potency score (higher = more potent) is -1.06.
The same measure, in the same setting: in the case of TAATCGCTACTTTCTCTCCTGG it was -0.199.
On the same count and under the same terms, in the case of AAAACTATCCGCATCAGCCTGT it was 0.418; in that of TTCTCTATCCGAACTATCTTGT, -0.12.

The target in a further assay is BRD2. Described as above. Conditions: shRNA.
The sequence TGCAGTAACAGCAAGGAGCGGG came in with a sensor-assay potency score (higher = more potent) of -0.301.
For the sequence TTTCTCATTCGCTTTCTTGGGG, the sensor-assay potency score (higher = more potent) came to 0.425.
As for TAGGACAATATCATCAGTGGGC, the sensor-assay potency score (higher = more potent) was determined as 0.486.
In turn, TTCTCATTCGCTTTCTTGGGGG displayed a sensor-assay potency score (higher = more potent) of -0.27.
In the case of TTATTTACAAGTTAGAATCAAC, the sensor-assay potency score (higher = more potent) is -0.816.
Same read-out and setting: under TTTGGGATTGGACACCTCCGGG stands -1.12.
The same measure, in the same setting: in the case of TATAATTTTGTGATAATCCGGT it was 0.775; in that of TAAAATCTTGCATACACTCTGA, -0.097; in that of TAATTTTGTGATAATCCGGTAG, 0.162.
